Experimental data taken from PubChem BioAssay (NCI).
Compounds without any hit were thinned out: in the full panel of roughly 83,000, 20% have a hit.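 In brief: 96-well plates, 48 h treatment, single concentration, percent growth endpoint.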 A number with no mark means an inactive call. The source made the active and inactive calls. The calls were made as follows: active = growth percent below 10; inactive = the rest.

Key:
Assay in all cases: NCI-60 one-dose screen, 48 h (100 = growth as untreated, 0 = no growth, -100 = all killed)
Conditions in all cases: 10 µM unless noted
[1] = system: NCI-H23 lung
[2] = system: NCI-H226 lung
[3] = system: NCI-H322M lung
[4] = system: HOP-62 NSCLC
[5] = system: NCI-H460 lung
[6] = system: HOP-92 NSCLC
[7] = system: NCI-H522 lung
[8] = system: A549/ATCC NSCLC
[9] = system: 786-0 renal
[10] = system: COLO 205 colon
[11] = system: DU-145 prostate
[12] = system: K-562 leukemia
[13] = system: MALME-3M melanoma
[14] = system: MDA-MB-231 breast
[15] = system: RXF 393 renal
[16] = system: SF-268 CNS
[17] = system: SF-539 CNS
[18] = system: UACC-257 melanoma
[19] = system: M14 melanoma

| Structure (SMILES) | growth [1] | growth [2] | growth [3] | growth [4] | growth [5] | growth [6] | growth [7] | growth [8] | growth [9] | growth [10] | growth [11] | growth [12] | growth [13] | growth [14] | growth [15] | growth [16] | growth [17] | growth [18] | growth [19] |
| --- | --- | --- | --- | --- | --- | --- | --- | --- | --- | --- | --- | --- | --- | --- | --- | --- | --- | --- | --- |
| O=C1C2=C(C(=O)c3c(O)ccc(O)c31)N(c1ccc(N3CCOCC3)nc1)Cc1ccccc1O2 | -33.8% (active) | 0% (active) | -14.6% (active) | -13% (active) | -32.6% (active) | -66.1% (active) | -47.3% (active) | -23.2% (active) | -83.7% (active) | -67.5% (active) | -98% (active) | -17.5% (active) | -91.6% (active) | -89.6% (active) | -92.1% (active) | -42.5% (active) | -72.1% (active) | -92% (active) | -89.3% (active) |
| O=S(=O)(NCC[C@@H]1C[C@H]1c1ccc2ccccc2c1)c1ccc(C(F)(F)F)cc1 | 84.9% | 86.1% | 100% | 105% | 96.1% | 91.4% | 83.8% | 85.3% | 96.3% | 105% | 96.6% | 89.2% | 88.5% | 94.6% | 109% | 89.3% | 99.9% | 100% | 96.2% |
| Fc1[nH]nc2ccc([C@@H]3Nc4ccc5[nH]ncc5c4[C@H]4C5CCC(C5)[C@@H]34)cc12 (some centres undefined) | 45.2% | 47.5% | 47.7% | 37.6% | 11.5% | 67.3% | 10.3% | 28% | 51.9% | 9.22% (active) | 15.1% | 15.1% | 48.5% | 46.2% | -6.05% (active) | 57.5% | -15.9% (active) | 82.2% | 21.2% |
| CC(=O)O[C@H]1[C@H](CC#CC#CC[C@@H]2C[C@]3(C)[C@H]4CC=C5[C@H]6[C@@H](C)[C@H](C)CC[C@]6(C(=O)NCCCCCCCCN)CC[C@@]5(C)[C@]4(C)CC[C@H]3C(C)(C)[C@H]2OC(C)=O)C[C@]2(C)[C@H]3CC=C4[C@H]5[C@@H](C)[C@H](C)CC[C@]5(C(=O)NCCCCCCCCN)CC[C@@]4(C)[C@]3(C)CC[C@H]2C1(C)C | 99.1% | -83.5% (active) | 106% | 96.7% | 103% | 92.3% | 106% | 102% | 103% | 114% | 110% | 108% | 105% | 103% | 94.6% | 102% | 94.1% | 106% | 102% |
| CSC1=NC(=Nc2c(C)cccc2C)C2(CCC(C(C)(C)C)CC2)N1c1ccc(Cl)cc1 (centres undefined) | 48.6% | 48.6% | 64.8% | 42% | 16% | 62.7% | 48.2% | 30.5% | 51.1% | 40.8% | 40.3% | 17.7% | 38.5% | 61.8% | 38% | 42.8% | 46.5% | 54.1% | 49.5% |
| CSC(=S)N/N=C(\C)c1ccccn1 | 33.6% | 5.78% (active) | 8.08% (active) | 21.6% | -18.1% (active) | 31.3% | -3.86% (active) | 10.3% | 16.9% | 24% | 16.1% | 8.85% (active) | -3.24% (active) | 33.9% | 0.311% (active) | 17.3% | 1.81% (active) | 7.4% (active) | 1.91% (active) |
| C/C(=N\OC(=O)Nc1ccccc1)c1ccccc1 | 105% | 95.2% | 99.1% | 118% | 103% | 126% | 98.6% | 88.3% | 99.3% | 114% | 97.1% | 96.6% | 107% | 107% | 87.2% | 104% | 105% | 102% | 103% |
| CCOC(=O)Nc1ccc2nc(-c3cscn3)[nH]c2c1 | 71.6% | 63.5% | 63.1% | 54.1% | 21.7% | 114% | 43.7% | 45% | 67.7% | 29% | 72.9% | 19.1% | 22% | 59.9% | 39.2% | 66.5% | 62.9% | 66.6% | 16.1% |
| O=c1[nH]c2ccccc2n2cc3cccnc3c12 | 77.5% | 64.2% | 116% | 68.7% | 37.3% | 83.6% | 57.6% | 83.5% | 71.1% | 70% | 87.5% | 47.2% | 116% | 65.7% | 80.8% | 79.3% | 75.5% | 97.1% | 84.1% |
| O=C(NC1CC1)c1ccc(-c2nc3ccc4[nH]ncc4c3c3c2CCCC3)cc1 | 53.3% | 44.7% | 41.7% | 28.9% | 41.7% | 71.2% | 18.9% | 26.3% | 42.1% | 23.6% | 38.2% | 24.4% | 53.8% | 45.7% | -9.49% (active) | 35.1% | 31.3% | 60.2% | 44.7% |
| O=C(Nc1ccc(OS(=O)(=O)c2ccc(F)cc2)cc1)C12CC3CC(CC(C3)C1)C2 | 74.9% | 87.6% | 92.4% | 54.1% | 63.6% | 48.1% | 66% | 56.2% | 59.3% | 54.3% | 87.1% | 27.5% | 99.7% | 59.2% | 58.6% | 78.4% | 61% | 65.3% | 58.8% |
| CC1=NC(c2ccc(Cl)cc2)C2=C(N1)/C(=C/c1ccc(Cl)cc1)CCC2 (centres undefined) | 81.8% | 113% | 94.5% | 106% | 99.4% | 86.4% | 98.6% | 89% | 92.7% | 99% | 105% | 76.6% | 96.4% | 107% | 90.8% | 99.3% | 103% | 93.7% | 65.3% |
| COc1ccc(/C=C/C(=O)c2ccc(NC(=O)CSc3nnc(-c4ccc(OC)cc4)n3-c3ccccc3)cc2)cc1 | 99.2% | 99.2% | 103% | 101% | 107% | 106% | 91.4% | 80.2% | 102% | 107% | 104% | 78.1% | 96.8% | 90.9% | 108% | 101% | 100% | 91.9% | 92.7% |
| Cn1nc(C(F)(F)F)cc1-c1c[nH]c(OCc2ccc(Cl)cc2)c(-c2ccc(Cl)c(C(F)(F)F)c2)c1=O | 3.29% (active) | -17.3% (active) | 8.32% (active) | -25% (active) | 2.53% (active) | -22.6% (active) | -1.66% (active) | 13.4% | 3.83% (active) | -31% (active) | 15.7% | 8.64% (active) | -24.2% (active) | -29% (active) | -21.9% (active) | 8.48% (active) | -11.4% (active) | 4.21% (active) | 1.49% (active) |
| COc1ccc2[nH]c(O)c(/C=c3/ccc4c(c3)N=C(c3ccc(C(F)(F)F)cc3)N=4)c2c1 | 82.4% | 96.9% | 76.1% | 100% | 53.5% | 71.9% | 89.6% | 66.4% | 37.3% | 102% | 86.6% | 29.7% | 99.9% | 74.8% | -4.65% (active) | 85.6% | 78.2% | 94.9% | 90.1% |
| COc1cccc(NC(=O)c2c(-c3ccccc3)c(-c3ccccc3)n[nH]c2=O)c1 | 101% | 100% | 111% | 102% | 98% | 112% | 89.2% | 100% | 97.6% | 110% | 106% | 81.9% | 101% | 102% | 103% | 105% | 101% | 97.9% | 103% |
